According to PubChem BioAssay AID633 (Emory University Molecular Libraries Screening Center, 2007):
The whole screen tested about 86,000 compounds, of which about 1,100 (1.3%) were called active. For the sample, actives were picked, then their nearest neighbours and some compounds at random. Unmarked numbers belong to inactive results.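 Rule for the calls: active = compounds whose percent inhibition of the receptor-coactivator binding signal exceeds about 50% in the single-dose screen (limit read from the data); inactive = the rest.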

What follows are compounds tested against Estrogen receptor beta (Homo sapiens) (UniProt Q92731) (assay: blockers of coactivator peptide binding to ERβ – biochemical, TR-FRET, ERβ LBD, SRC-1 peptide, primary screen (AID 633;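 note: 0% = receptor plus peptide wells without compound and 100% = peptide-only wells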)). Settings: TR-FRET ER-beta LBD / SRC1-Cy5 peptide binding; at 25.6 µM; hits give high values; receptor agonist-loaded with 1 µM estradiol.
Chain of Estrogen receptor beta (Homo sapiens) (Q92731 whole entry, looked up, the tested form may be a part): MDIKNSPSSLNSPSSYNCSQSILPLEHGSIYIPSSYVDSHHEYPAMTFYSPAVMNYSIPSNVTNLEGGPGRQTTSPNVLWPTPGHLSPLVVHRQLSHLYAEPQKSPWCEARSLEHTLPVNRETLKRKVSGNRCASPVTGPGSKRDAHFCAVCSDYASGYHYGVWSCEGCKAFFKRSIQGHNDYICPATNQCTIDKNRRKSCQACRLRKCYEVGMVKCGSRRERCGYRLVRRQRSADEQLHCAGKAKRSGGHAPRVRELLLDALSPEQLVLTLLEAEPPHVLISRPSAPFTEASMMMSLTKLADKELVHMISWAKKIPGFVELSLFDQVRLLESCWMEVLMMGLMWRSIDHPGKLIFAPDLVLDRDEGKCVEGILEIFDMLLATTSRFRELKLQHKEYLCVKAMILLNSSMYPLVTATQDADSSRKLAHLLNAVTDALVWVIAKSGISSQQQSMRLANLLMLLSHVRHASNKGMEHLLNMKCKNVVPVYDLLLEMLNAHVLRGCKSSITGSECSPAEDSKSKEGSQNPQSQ

| Compound | inhibition |
| --- | --- |
| CCCCCCc1cc2cc(-c3nnc(-c4cccc(OC)c4)o3)c(=O)oc2cc1O | 1.17% |
| CCNCCC(=O)N1c2ccccc2Sc2ccc(NC(=O)OCC)cc21 | -17.8% |
| CC(Oc1ccc(Cl)cc1)c1ccnn1S(C)(=O)=O (stereo not drawn) | -3% |
| N#Cc1c2c(c(N3CCN(CCO)CC3)n3c1nc1ccccc13)CCCC2 | -8.78% |
| CCOc1ccc(Nc2oc(Cc3ccccc3)nc2C#N)cc1 | -1.53% |
| CCOc1cc(NC(=O)c2ccco2)c(OCC)cc1NC(=O)COc1ccccc1 | 48.5% |
| O=C(c1cccnc1NCc1ccccc1)N1CCOCC1 | 2.12% |
| Cc1ccc(SC(=O)COc2ccc(C)c(C)c2)cc1 | -2.52% |
| O=C(NCc1ccccn1)c1ccc2nc(-c3ccco3)c(-c3ccco3)nc2c1 | 93% [fluorescence artefact?] (active) |
| O=C(c1cc2c(s1)CCC2)N1CCN(c2ccccc2)CC1 | 50.6% (active) |
| CCOc1cccc(NC(=O)Cn2nc(-c3ccc4c(c3)OCCO4)ccc2=O)c1 | 0.68% |
| O=C1C2C3C=CC(C4CC34)C2C(=O)N1/N=C/c1ccc(-c2ccccc2[N+](=O)[O-])o1 (stereo not drawn) | 2.95% |
| Cc1cc(=O)oc2cc(OCC3CC(c4ccccc4Cl)=NO3)ccc12 (stereo not drawn) | -1.82% |
| O=C(N/N=C/C=C/c1ccccc1)C1CC1(c1ccccc1)c1ccccc1 (stereo not drawn) | 16.4% |
| COc1ccc(C2C(C(C)=O)=C(O)C(=O)N2Cc2cccnc2)cc1 (stereo not drawn) | -18.2% |
| COc1cc(OC)c(C(=O)NC2CCCCCC2)cc1OC | -3.66% |
| Cc1cccc(-n2c(Cc3cc(=O)[nH]c(=O)[nH]3)nnc2SC(C)C)c1 | 51.8% [fluorescence artefact?] (active) |
| CN(C)[C@@H]1C(=O)C(C(N)=O)=C(O)[C@@]2(O)C(=O)C3=C(O)c4c(O)ccc(Cl)c4[C@@H](O)[C@H]3C[C@@H]12 | 91.5% [fluorescence artefact?] (active) |
| O=C1CSC2=NCN(c3ccccc3)CN12 | -6.24% |
| CC(C)(C)C1CCc2c(sc3nc(SCC(N)=O)nc(N)c23)C1 (stereo not drawn) | -6.07% |
| CCOC(=O)CSc1nc2sc3c(c2c(=O)[nH]1)CC(C)(C)OC3 | -8.89% |
| Brc1ccc(-c2nnc(-c3ccccc3)o2)o1 | 60.6% [fluorescence artefact?] (active) |

| Compound | inhibition |
| --- | --- |
| O=C(Cc1ccc(-n2c(=O)c3sccc3n(Cc3ccc(F)cc3)c2=O)cc1)NCc1ccco1 | 21.4% |
| Cc1ccc2[nH]c(=O)c(-c3nc4c(C)cccn4c3NCc3ccco3)cc2c1 | 56.9% [fluorescence artefact?] (active) |
| O=c1onc(-c2cccs2)n1Cc1ccccc1 | -0.76% |
| CCN1CCc2c(C#N)c(NCc3ccccc3)nc(NCCO)c2C1 | -0.53% |
| CC(C)C(=O)NC(NC(=S)NC1CCS(=O)(=O)C1)C(Cl)(Cl)Cl (stereo not drawn) | 14.7% |
| Cc1cccc(-c2noc(-c3ccc(F)cc3)n2)c1 | -10.2% |
| COCCOCCn1cnc2ccccc21 | -1.14% |
| C=C(C)CNC(=S)/N=c1\scc(C)n1CC | 77.4% [fluorescence artefact?] (active) |
| CC(c1ccco1)N(C(=O)Nc1ccccc1)C1CCCCC1 (stereo not drawn) | 0.39% |
| COC(=O)c1c(NC(=O)CSc2nncs2)sc2c1CCCCC2 | 10.9% |
| COc1ccc(S(=O)(=O)N/N=C\c2ccc(OC)c(COc3ccc(C)cc3[N+](=O)[O-])c2)cc1 | 27.5% |
| COC(=O)c1ccc(NC(=O)CSc2nnc(-c3ccncc3)n2C)cc1 | -13.7% |
| CS(=O)(=O)N(CC(=O)Nc1ccc(Cl)c(Cl)c1)C1CCCCC1 | -2.05% |
| CCOC(=O)c1sc(C)c2c1NC(C)(c1cccc3ccccc13)NC2=O (stereo not drawn) | 14.4% |
| CCOC(=O)Nc1sc(C(=O)N(C)C)c(C)c1C(=O)OCC | 4.28% |
| Cc1cc2c(c(=O)n1Cc1ccco1)C(c1ccccc1)C(C#N)=C(N)O2 (stereo not drawn) | -16.4% |
| CCOCN(C(=O)Cn1c(C(C)O)nc2ccccc21)c1c(C)cccc1CC (stereo not drawn) | -15.2% |
| COc1cccc(NS(=O)(=O)c2ccc3[nH]cc(C(=O)NCCCOC(C)C)c(=O)c3c2)c1 | 19.5% |
| COc1ccc(-n2c(SCC(=O)Nc3sc4c(c3C#N)CCCC4)nnc2-c2ccc(O)cc2)cc1 | 60.9% [fluorescence artefact?] (active) |
| CC(CO)N1CCS(=O)(=O)CC1 (stereo not drawn) | -15% |
| CCCCc1nnc(NC(=O)CSc2nc(C)cc(=O)[nH]2)s1 | 27.8% |
| O=C(NC1CCCC1)C(c1ccccn1)N(C(=O)c1csnn1)C1CCCC1 (stereo not drawn) | 3.18% |

| Compound | inhibition |
| --- | --- |
| O=C(Nc1nnc(SCc2c(Cl)cccc2Cl)s1)C1CCCO1 (stereo not drawn) | -1.99% |
| CC(=O)c1sc2nc(SCC(=O)N3CCCCC3)[nH]c(=O)c2c1C | 56.2% (active) |
| COc1ccc(-c2n[nH]c(C)c2-c2ccc(OC)c(OC)c2)c(O)c1 | 3.54% |
| COCCCn1c(Cc2csc(Nc3cccc(Cl)c3)n2)nnc1SCC(=O)OC1CCCCC1 | 77.5% (active) |
| COc1ccccc1/C=C/C1=NC(=C\N(C)C)/C(=O)O1 | 1.45% |
| Cc1cc(C)cc(N(CC(=O)N2CC=C(c3ccccc3)CC2)S(=O)(=O)c2c(C)noc2C)c1 | -1.97% |
| O=C(/C=C/c1ccc(Cl)cc1Cl)c1cccnc1 | 23.9% |
| COc1cccc(-n2c(Cc3cc(=O)[nH]c(=O)[nH]3)nnc2SCC(=O)Nc2ccccc2)c1 | -4.83% |
| Cc1noc(/C=C/c2ccco2)c1S(=O)(=O)N1CCC(C(=O)N2CCc3ccccc32)CC1 | -6.43% |
| COc1cc(OC)c(-n2c(C)cc(C=O)c2C)cc1Cl | 4.25% |
| Oc1c(C(c2ccccn2)N2CCOCC2)ccc2cccnc12 (stereo not drawn) | 78.2% [fluorescence artefact?] (active) |
| c1ccc(Nc2nc(N3CCOCC3)c3ccccc3n2)cc1 | -6.49% |
| COc1ccc(CCn2c(=N)c(C(=O)NCc3ccco3)cc3c(=O)n4cccc(C)c4nc32)cc1 | 48.1% |
| Cc1cc(N2CCN(S(=O)(=O)c3ccc(C)c(C)c3)CC2)c2ccccc2n1 | 3.59% |
| COC(=O)c1ccc(CSc2ccc3nnc(-c4ccccc4)n3n2)o1 | -3.95% |
| COc1ccc(CC(=O)Nc2ccc(-c3nnc(-c4ccc(C)cc4)o3)cc2)cc1 | 15.6% |
| Cc1cc(C)c(OCC(=O)N/N=C/c2ccco2)c(C)c1 | -10.7% |
| Cc1cccc(-n2c(N)cc(=O)nc2SC(C)C(=O)NC2CCCCC2)c1 (stereo not drawn) | -5.73% |
| CCCc1nc2oc3c(OCC)ncnc3c2c2c1COC(C)(C)C2 | 2.61% |
| C=CCn1c(=S)[nH]c2nc3c(cc2c1=O)COC(C)(C)C3 | -1.84% |
| C=C(C)Cn1c(SCC(=O)NCc2ccco2)nc2sc3c(c2c1=O)CCC3 | 9.18% |
| O=C(Cn1c(-c2cscn2)nc2ccccc21)Nc1ccc(Cl)cc1 | 18.5% |

| Compound | inhibition |
| --- | --- |
| COc1ccc(N2C(=O)C3CCCN3C2c2cccs2)cc1 (stereo not drawn) | -13.6% |
| CCOC(=O)c1ccc(COC(=O)CCc2nc(-c3ccccc3)c(-c3ccccc3)o2)cc1 | 1.8% |
| CC(C)(O)C(=O)NN(C(=O)c1ccccc1)c1cccc(Br)c1 | -3.36% |
| COC(=O)c1cc2nc(-c3ccccc3)cc(C(F)(F)F)n2n1 | -1.27% |
| C=CCc1ccc(OCCOc2cccc(/C=N/n3cnnc3)c2)c(OC)c1 | -5.22% |
| O=C(Cn1nnc(-c2ccccc2)n1)NCc1ccc2c(c1)OCO2 | 9.19% |
| O=C(Cn1nnc(-c2ccc3c(c2)OCO3)n1)NCc1ccco1 | 50.1% (active) |
| CCOC(=O)c1[nH]c2ccc(OC)cc2c1NC(=O)CCN1CCN(Cc2ccccc2)CC1 | 5.39% |
| CC1CCCC(NC(=O)CN2CCN(Cc3ccc(Cl)cc3)C2=O)C1C (stereo not drawn) | -3.92% |
| COc1ccc(OC)c(Nc2nc(-c3ccc(O)c(O)c3)cs2)c1 | 67.8% [fluorescence artefact?] (active) |
| O=C1CCCc2nn(-c3ccccc3)nc21 | -7.98% |
| O=C(NCCOc1ccccc1)c1ccccc1 | 7.95% |
| N#CCSc1nc2ccccc2c(=O)n1-c1ccccc1 | 8.58% |
| O=C(Nc1ccc(-c2nnc(-c3ccccc3)o2)cc1)c1ccc(Br)o1 | 30% |
| CC(NC(=O)CN1CCN(Cc2ccc(Cl)cc2)C1=O)c1ccc2c(c1)OCCO2 (stereo not drawn) | -8.28% |
| CCOc1cc2[nH]c(=S)n(CCN3CCCCC3C)c(=O)c2cc1OCC (stereo not drawn) | -0.24% |
| CCN(CC)S(=O)(=O)c1ccc2[nH]cc(C(=O)NCCc3ccccc3)c(=O)c2c1 | 51.1% [fluorescence artefact?] (active) |
| C=CCNC(=O)CSc1nc2sc(C)c(C)c2c(=O)[nH]1 | 6.38% |
| CC(C)CCSc1ncnc2c1oc1nc3c(cc12)COC(C)(C)C3 | 54.5% [fluorescence artefact?] (active) |
| COC(=O)c1[nH]c2ccccc2c1NC(=O)CN1CCCc2ccccc21 | 58.4% [fluorescence artefact?] (active) |
| CCCCOc1ccc(C(=O)NCc2ccncc2)cc1 | 0.29% |
| O=C(CN1C(=O)CC(c2ccccc2)=Nc2ccccc21)NC1CCCCC1 | -6.21% |
